Here are results for five compounds from PubChem BioAssay (Tox21).

Molecules are shown by their SMILES. Values joined by “and” are separate entries in the source; they are usually repeats but may differ in a detail not shown here. Equal entries are not always repeated. Inconclusive results are not listed. More than one record can exist for a structure, and the calls need not agree. Active and inactive are the calls of the source. Unless noted, the call rests on the fitted dose curve; in most records, active means well fitted curve in the direction sought with a large enough effect in the repeat runs; inconclusive means weak or mixed curves; inactive means no such curve, though single readings can be large; an effect the other way counts as inactive or inconclusive.

Test [1] in a line: Human pregnane X receptor (PXR) small molecule agonists, qHTS cell viability counter screen (AID 1346977). Further: nearly all actives have a fitted effect of over 50% in size. Further: potency means the concentration at half of the fitted maximal effect. In a few lines: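 PXR-Luc HepG2 cells in medium with 5% charcoal-stripped FBS were pre-incubated 5hr, then exposed to compounds for 24hr at 37C. Viability was read in the same wells by CellTiter-Fluor fluorescence, reagent added after 23hr with a 1hr incubation.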
A short description of test [2]: Caspase-3/7 induction in HepG2 cells by small molecules, qHTS assay (AID 1346978). Further: nearly all actives have a fitted effect of over 15% in size. In a few lines: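 Wild-type HepG2 cells, 2,000/well, settled 5 hr at 37 C and 5% CO2, then compound-treated for 17 hr; caspase-3/7 activity read by luminescent Caspase-Glo 3/7 after 30 min at room temperature.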
A short description of test [3]: Caspase-3/7 induction in CHO-K1 cells by small molecules, qHTS cell viability counter screen (AID 1346979). Further: nearly all actives have a fitted effect of over 35% in size. Further: potency means the concentration at half of the fitted maximal effect. In a few lines: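 Wild-type CHO-K1 cells were seeded at 1,500 per well, rested 5hr at 37 C, then exposed to compounds in DMSO. After 16hr, CellTiter-Fluor reagent was added and fluorescence read 1hr later as the viability measure.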
The nature of test [4]: Caspase-3/7 induction in CHO-K1 cells by small molecules, qHTS assay (AID 1346980). Further: nearly all actives have a fitted effect of over 15% in size. In a few lines:
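Wild-type CHO-K1 cells exposed to compounds for 17hr at 37 C, 5% CO2. Caspase-3/7 activity then measured by Caspase-Glo 3/7 luminescence after 30min at room temperature.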

Test [5] can be described thus: Caspase-3/7 induction in HepG2 cells by small molecules, qHTS cell viability counter screen (AID 1346981). Further: nearly all actives have a fitted effect of over 30% in size. Further: potency means the concentration at half of the fitted maximal effect. The procedure, abridged: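 Treatment of HepG2 cells with DMSO-delivered compounds ran 16 hr at 37 C following a 5-hr pre-incubation of 2,000 cells/well. CellTiter-Fluor fluorescence, read after 1 hr, served as the viability measure in a qHTS format.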
In test [6] the target is Nuclear receptor subfamily 1 group I member 2 (Homo sapiens) (UniProt O75469). In words: Human pregnane X receptor (PXR) small molecule agonists, qHTS assay (AID 1346982). Further: nearly all actives have a fitted effect of over 35% in size. Further: potency means the concentration at half of the fitted maximal effect. In a few lines:
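Stable HepG2 line reporting PXR-mediated CYP3A4 expression via luciferase. Treatment: 24 hr with compounds in DMSO at 37 C. Detection: ONE-Glo luminescence.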

Test [7] deals with Acetylcholinesterase (Homo sapiens) (UniProt P22303). In words: Acetylcholinesterase (AChE) small molecule antagonists: colormetric cell-based qHTS assay (AID 1347395; calls by dose curve; further: nearly all actives have a fitted effect of over 30% in size). The procedure, abridged:
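SH-SY5Y cells, plated overnight at 37 C, were exposed to compounds for 30 min at 37 C and 5% CO2. Acetylthiocholine plus DTNB was then added, and thiocholine from endogenous AChE was quantified colorimetrically after 90 min at 37 C.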

The target is the same in test [8]. In words: Acetylcholinesterase (AChE) small molecule antagonists: enzyme-based qHTS assay (AID 1347397; calls by dose curve; further: nearly all actives have a fitted effect of over 55% in size; further: potency means the concentration at half of the fitted maximal effect). To be noted: Potency: AChE enzyme activity inhibition. The procedure, abridged:
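Colorimetric DTNB read-out of thiocholine released from acetylthiocholine by recombinant human AChE (50 mU/mL as dispensed). Compounds were preincubated 30 min at RT before substrate/DTNB addition, with a 10 min RT reaction.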

The target is the same in test [9]. Nature of the test: Acetylcholinesterase (AChE) small molecule antagonists: fluorescence cell-based qHTS assay (AID 1347398; calls by dose curve; further: nearly all actives have a fitted effect of over 50% in size; further: potency means the concentration at half of the fitted maximal effect). As to conditions: Potency: AChE activity. In a few lines: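 SH-SY5Y, 2,000 cells/well, attached overnight; cmpd 30 min 37 C; acetylthiocholine/Thiolite Green cocktail 40 min RT; fluorescence Ex/Em 490/520 nm.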
The target is the same in test [10]. Nature of the test: Acetylcholinesterase (AChE) small molecule antagonists: enzyme-based qHTS assay with human liver microsomes (AID 1347399; calls by dose curve; further: nearly all actives have a fitted effect of over 60% in size; further: potency means the concentration at half of the fitted maximal effect). As to conditions: Potency: qHTS inhibition. The procedure, abridged:
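Recombinant human AChE (50 mU/mL in the enzyme mix) and human liver microsomes (0.25 mg/mL final) were preincubated with compound and NADPH (0.25 mg/mL final) for 30 min at 37 C. Acetylthiocholine/DTNB was then added; thiocholine was read colorimetrically after 10 min at room temperature.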

Test [11] addresses Cytochrome P450 2D6 (Homo sapiens) (UniProt P10635). Nature of the test: Cytochrome P450 Family 2 Subfamily D Member 6 (CYP2D6) small molecule antagonists: luciferase reporter qHTS assay (AID 1671196). Further: nearly all actives have a fitted effect of over 50% in size. Further: potency means the concentration at half of the fitted maximal effect. The procedure, abridged:
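Chemicals tested for interference with CYP2D6 activity; proluciferin substrate, NADPH regeneration, 1 h at room temperature, luminescent detection.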

Test [12] concerns the target Cytochrome P450 2C19 (Homo sapiens) (UniProt P33261). Nature of the test: Cytochrome P450 Family 2 Subfamily C Member 19 (CYP2C19) small molecule antagonists: luciferase reporter qHTS assay (AID 1671197). Further: nearly all actives have a fitted effect of over 65% in size. Further: potency means the concentration at half of the fitted maximal effect. The procedure, abridged:
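Relative luminescence units recorded 20 min after the detection reagent stopped a 1 h, 37C CYP2C19 reaction on proluciferin substrate, which was started by NADPH regeneration following 10 min room-temperature compound preincubation; ketoconazole positive control.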

In test [13] the target is Cytochrome P450 2C9 (Homo sapiens) (UniProt P11712). Nature of the test: Cytochrome P450 Family 2 Subfamily C Member 9 (CYP2C9) small molecule antagonists: luciferase reporter qHTS assay (AID 1671198). Further: nearly all actives have a fitted effect of over 50% in size. Further: potency means the concentration at half of the fitted maximal effect. In a few lines:
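P450-Glo proluciferin substrate with CYP2C9 enzyme; 10 min RT preincubation, then NADPH regeneration 1 h at 37C; luciferin detection reagent 20 min RT, luminescence in relative luminescence units.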

For test [14], the target named is Cytochrome P450 1A2 (Homo sapiens) (UniProt P05177). In words: Cytochrome P450 Family 1 Subfamily A Member 2 (CYP1A2) small molecule antagonists: luciferase reporter qHTS assay (AID 1671199). Further: nearly all actives have a fitted effect of over 50% in size. Further: potency means the concentration at half of the fitted maximal effect. In a few lines:
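Read-out is luminescence from luciferin detection reagent (20 min) proportional to CYP1A2 activity; compounds in DMSO preincubated 10 min with enzyme and proluciferin substrate, then NADPH regeneration solution, 1 h, room temperature.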

Test [15] deals with Voltage-gated inwardly rectifying potassium channel KCNH2 (Homo sapiens) (UniProt Q12809). Nature of the test: Human Ether-a-go-go-Related Gene (hERG) channel small molecule antagonists: fluorescence cell-based qHTS assay (AID 1671200). Further: nearly all actives have a fitted effect of over 50% in size. Further: potency means the concentration at half of the fitted maximal effect. In a few lines: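 U2OS cells expressing the channel were plated at 1000 cells/well, incubated overnight at 37 C, then loaded with FluxOR II thallium-sensitive dye for 1 h at room temperature in the dark, with a further 10 min at room temperature before stimulation.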

The target of test [16] is Nuclear receptor subfamily 1 group I member 2 (Rattus norvegicus) (UniProt Q9R1A7). In words: Rat pregnane X receptor (rPXR) activation by small molecules, qHTS assay (AID 1346983). Further: nearly all actives have a fitted effect of over 20% in size. As to conditions: rPXR luciferase reporter cells, One-Glo luminescence, 24 h; stronger effect = higher value. In a few lines:
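Cell-based rPXR activation assay: rPXR cells, 2,000 per well, rested 5hr at 37 C, then exposed to compounds in DMSO for 24 hr at 37 C. Luciferase activity read by One-Glo luminescence after 30 min at room temperature.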

Test [17] deals with Nuclear receptor subfamily 1 group I member 2 (Homo sapiens) (UniProt O75469). In words: CYP3A4 induction through human pregnane X receptor (PXR) by small molecules, qHTS assay (AID 1346984). Further: nearly all actives have a fitted effect of over 40% in size. In a few lines:
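After 24 h at 37C with compound, DPX-2 cells (HepG2, co-transfected PXR response element and CYP3A4 promoter-luciferase) got 3uM final P450-Glo Luciferin-IPA for 3 h; One-Glo luminescence followed.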

For test [18] the target is unchanged. In words: Human pregnane X receptor (PXR) activation by small molecules, qHTS assay (AID 1346985). Further: nearly all actives have a fitted effect of over 40% in size. In a few lines: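 DPX-2 cells (HepG2 co-transfected with a PXR response element and a CYP3A4-promoter luciferase construct) were seeded at 2,000 per well, rested 5 hr at 37C, then exposed to DMSO-dissolved compounds for 24 hr. Activation was read as luciferase luminescence.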
On the % scale 0 is the no-effect control and ±100 the full control effect.

Sequence of Nuclear receptor subfamily 1 group I member 2 (Homo sapiens) (O75469 whole entry, looked up): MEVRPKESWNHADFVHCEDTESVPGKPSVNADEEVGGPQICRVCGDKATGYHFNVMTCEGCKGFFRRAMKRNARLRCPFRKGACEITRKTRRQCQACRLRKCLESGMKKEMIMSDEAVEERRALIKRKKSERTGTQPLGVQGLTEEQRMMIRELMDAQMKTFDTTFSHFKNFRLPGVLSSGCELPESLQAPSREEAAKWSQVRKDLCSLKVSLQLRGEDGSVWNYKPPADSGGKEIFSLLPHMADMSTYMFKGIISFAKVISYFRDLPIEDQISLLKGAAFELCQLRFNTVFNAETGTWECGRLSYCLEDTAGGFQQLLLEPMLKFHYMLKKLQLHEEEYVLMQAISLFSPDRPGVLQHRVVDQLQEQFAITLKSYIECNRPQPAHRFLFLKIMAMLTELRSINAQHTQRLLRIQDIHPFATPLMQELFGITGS
Sequence of Voltage-gated inwardly rectifying potassium channel KCNH2 (Homo sapiens) (Q12809 whole entry, looked up): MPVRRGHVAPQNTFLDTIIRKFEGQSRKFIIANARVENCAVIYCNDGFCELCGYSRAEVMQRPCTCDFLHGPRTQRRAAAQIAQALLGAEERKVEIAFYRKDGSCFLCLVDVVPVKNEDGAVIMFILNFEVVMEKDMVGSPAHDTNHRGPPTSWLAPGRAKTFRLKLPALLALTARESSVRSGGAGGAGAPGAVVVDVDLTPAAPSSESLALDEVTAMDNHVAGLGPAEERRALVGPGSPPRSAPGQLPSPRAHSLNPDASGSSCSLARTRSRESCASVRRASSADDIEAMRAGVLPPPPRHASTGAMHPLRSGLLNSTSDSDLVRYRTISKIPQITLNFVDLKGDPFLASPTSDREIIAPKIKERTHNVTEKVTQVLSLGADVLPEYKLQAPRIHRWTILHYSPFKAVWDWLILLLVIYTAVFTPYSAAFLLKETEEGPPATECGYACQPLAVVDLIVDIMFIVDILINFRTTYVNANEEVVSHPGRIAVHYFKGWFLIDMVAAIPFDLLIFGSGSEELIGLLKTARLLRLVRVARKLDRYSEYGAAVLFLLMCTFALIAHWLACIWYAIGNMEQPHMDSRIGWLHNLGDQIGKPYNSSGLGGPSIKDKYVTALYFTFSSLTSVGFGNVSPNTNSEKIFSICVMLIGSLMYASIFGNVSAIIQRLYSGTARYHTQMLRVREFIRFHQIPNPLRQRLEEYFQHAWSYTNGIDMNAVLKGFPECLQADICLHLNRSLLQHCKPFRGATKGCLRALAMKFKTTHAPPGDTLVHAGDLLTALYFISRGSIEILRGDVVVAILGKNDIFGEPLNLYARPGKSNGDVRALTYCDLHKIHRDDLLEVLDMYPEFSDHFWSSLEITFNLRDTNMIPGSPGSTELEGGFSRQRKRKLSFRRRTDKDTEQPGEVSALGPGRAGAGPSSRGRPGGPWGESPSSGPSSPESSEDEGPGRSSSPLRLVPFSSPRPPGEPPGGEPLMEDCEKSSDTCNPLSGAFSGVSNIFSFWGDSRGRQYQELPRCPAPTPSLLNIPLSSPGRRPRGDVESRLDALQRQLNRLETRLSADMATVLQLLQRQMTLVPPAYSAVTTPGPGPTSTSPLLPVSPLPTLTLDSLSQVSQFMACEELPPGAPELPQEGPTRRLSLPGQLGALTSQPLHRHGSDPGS
Sequence of Cytochrome P450 2C9 (Homo sapiens) (P11712 whole entry, looked up): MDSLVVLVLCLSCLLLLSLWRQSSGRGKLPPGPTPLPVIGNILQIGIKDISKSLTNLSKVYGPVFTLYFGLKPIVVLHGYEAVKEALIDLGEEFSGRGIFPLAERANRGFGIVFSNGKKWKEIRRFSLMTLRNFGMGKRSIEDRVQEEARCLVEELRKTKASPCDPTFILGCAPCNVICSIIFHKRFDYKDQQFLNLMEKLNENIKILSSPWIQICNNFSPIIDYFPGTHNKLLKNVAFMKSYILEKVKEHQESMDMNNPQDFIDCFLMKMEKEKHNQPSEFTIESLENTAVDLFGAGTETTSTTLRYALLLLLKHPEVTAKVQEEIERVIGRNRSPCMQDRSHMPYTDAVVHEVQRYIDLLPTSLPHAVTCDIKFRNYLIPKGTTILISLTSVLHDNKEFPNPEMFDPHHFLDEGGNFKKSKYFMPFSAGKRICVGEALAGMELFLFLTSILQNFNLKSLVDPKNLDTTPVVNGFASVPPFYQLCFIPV
Sequence of Cytochrome P450 1A2 (Homo sapiens) (P05177 whole entry, looked up): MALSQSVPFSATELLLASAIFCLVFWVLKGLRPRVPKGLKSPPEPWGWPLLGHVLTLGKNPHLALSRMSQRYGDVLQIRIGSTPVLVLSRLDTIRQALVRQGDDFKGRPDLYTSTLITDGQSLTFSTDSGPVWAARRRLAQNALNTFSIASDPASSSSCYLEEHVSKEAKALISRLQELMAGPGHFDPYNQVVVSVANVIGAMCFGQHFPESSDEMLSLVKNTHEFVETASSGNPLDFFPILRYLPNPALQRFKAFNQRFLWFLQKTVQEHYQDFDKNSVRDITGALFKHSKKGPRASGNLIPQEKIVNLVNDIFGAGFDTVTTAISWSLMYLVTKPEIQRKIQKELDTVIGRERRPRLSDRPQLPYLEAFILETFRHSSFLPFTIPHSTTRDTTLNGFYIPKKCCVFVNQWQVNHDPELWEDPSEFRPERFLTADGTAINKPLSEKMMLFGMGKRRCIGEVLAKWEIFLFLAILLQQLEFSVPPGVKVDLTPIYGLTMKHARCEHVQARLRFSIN
Sequence of Cytochrome P450 2D6 (Homo sapiens) (P10635 whole entry, looked up): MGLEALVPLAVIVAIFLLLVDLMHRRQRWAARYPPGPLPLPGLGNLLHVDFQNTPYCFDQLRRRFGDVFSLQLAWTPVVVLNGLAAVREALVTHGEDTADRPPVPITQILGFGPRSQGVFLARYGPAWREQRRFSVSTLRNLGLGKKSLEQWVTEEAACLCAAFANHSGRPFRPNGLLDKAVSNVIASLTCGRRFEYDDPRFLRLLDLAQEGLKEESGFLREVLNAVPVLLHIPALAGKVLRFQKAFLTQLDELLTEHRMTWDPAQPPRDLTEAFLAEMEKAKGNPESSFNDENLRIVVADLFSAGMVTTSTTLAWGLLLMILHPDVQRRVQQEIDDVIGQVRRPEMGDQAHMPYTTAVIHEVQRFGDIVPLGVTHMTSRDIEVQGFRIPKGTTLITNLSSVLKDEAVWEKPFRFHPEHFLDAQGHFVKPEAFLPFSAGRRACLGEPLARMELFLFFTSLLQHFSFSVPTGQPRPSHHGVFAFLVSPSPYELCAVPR
Sequence of Cytochrome P450 2C19 (Homo sapiens) (P33261 whole entry, looked up): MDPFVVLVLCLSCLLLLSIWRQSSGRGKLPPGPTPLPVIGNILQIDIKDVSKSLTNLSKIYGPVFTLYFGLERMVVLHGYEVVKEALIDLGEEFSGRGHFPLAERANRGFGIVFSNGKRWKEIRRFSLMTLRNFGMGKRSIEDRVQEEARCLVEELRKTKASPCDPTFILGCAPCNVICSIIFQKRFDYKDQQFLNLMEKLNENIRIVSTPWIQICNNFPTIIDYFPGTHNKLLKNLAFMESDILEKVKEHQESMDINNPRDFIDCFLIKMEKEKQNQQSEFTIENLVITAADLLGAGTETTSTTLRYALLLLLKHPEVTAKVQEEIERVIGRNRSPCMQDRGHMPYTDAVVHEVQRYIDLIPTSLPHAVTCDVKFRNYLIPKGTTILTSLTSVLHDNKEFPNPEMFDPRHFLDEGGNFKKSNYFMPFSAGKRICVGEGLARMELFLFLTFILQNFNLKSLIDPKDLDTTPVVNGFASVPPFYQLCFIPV
Sequence of Acetylcholinesterase (Homo sapiens) (P22303 whole entry, looked up): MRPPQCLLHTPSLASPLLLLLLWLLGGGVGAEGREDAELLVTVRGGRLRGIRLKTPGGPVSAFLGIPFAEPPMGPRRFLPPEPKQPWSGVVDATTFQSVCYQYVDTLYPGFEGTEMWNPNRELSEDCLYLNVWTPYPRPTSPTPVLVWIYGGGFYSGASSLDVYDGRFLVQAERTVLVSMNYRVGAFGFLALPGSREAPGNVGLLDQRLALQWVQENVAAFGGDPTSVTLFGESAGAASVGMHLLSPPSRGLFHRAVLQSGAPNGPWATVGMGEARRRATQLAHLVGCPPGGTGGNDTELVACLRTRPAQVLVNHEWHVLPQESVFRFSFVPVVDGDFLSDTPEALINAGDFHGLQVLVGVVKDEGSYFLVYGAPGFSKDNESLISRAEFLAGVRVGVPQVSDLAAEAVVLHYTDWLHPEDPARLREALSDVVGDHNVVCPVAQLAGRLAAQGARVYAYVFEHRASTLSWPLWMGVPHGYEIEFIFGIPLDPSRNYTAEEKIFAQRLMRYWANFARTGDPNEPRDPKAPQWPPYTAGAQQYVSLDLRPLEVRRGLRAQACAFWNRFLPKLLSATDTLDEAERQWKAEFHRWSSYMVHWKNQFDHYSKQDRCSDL
Sequence of Nuclear receptor subfamily 1 group I member 2 (Rattus norvegicus) (Q9R1A7 whole entry, looked up): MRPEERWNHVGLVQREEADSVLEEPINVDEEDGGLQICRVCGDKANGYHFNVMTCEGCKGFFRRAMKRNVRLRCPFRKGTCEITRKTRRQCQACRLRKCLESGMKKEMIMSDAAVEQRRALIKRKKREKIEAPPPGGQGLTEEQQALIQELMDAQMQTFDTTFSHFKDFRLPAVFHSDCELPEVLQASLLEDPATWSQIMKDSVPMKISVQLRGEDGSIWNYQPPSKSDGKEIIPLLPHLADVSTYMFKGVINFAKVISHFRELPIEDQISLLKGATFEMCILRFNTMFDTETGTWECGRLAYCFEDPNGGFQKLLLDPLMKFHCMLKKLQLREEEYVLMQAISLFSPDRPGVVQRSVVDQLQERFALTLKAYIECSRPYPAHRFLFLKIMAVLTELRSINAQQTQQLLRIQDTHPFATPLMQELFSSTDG

Take `ClC(Cl)=C(Cl)C(Cl)=C(Cl)Cl`: the Potency entry in test [1], in test [2], in test [3], in test [4], in [5] and in [6] was “inactive” each time. The Potency result in test [7], in test [8], in test [9], in test [10], in [11] and in test [12] was “inactive” throughout. The Potency result in [13], in test [14] and in test [15] was “inactive” in each case.

On to `CC(C)(c1ccc(OCC2CO2)cc1)c1ccc(OCC2CO2)cc1` (stereo unspecified), for which the Potency entry in [1], in test [2], in test [3], in [4], in test [5] and in test [7] was “inactive” in each case. For the same compound, the Potency entry in [8], in test [9], in test [10], in test [11], in test [14] and in test [15] was “inactive” in each case. The Potency in test [6] was 69.5 µM (active); in test [12] it was 50.9 µM (active) and 79.6 µM (active); in [13], 64.1 µM (active) and 39.9 µM (active).

Regarding `CCC1(c2ccc(N)cc2)CCC(=O)NC1=O` (stereo unspecified), the Potency entry in [1], in [2], in test [3], in test [4], in test [5] and in [6] was “inactive” each time. Besides, the Potency result in test [17], in test [7], in test [8], in test [9], in test [10] and in [11] was “inactive” throughout. Further, the Potency entry in [12], in test [13], in test [14] and in test [15] was “inactive” in each case. Besides, the max activation in [16] was -2.76% (inactive). Further, the compound was called inactive in [18].

For `O=C1C(Cl)=C(Cl)C(=O)c2ccccc21`, the Potency is 39.8 µM (active) in test [1]; 4.34 µM (active) and 9.69 µM (active) in test [3]; 61.3 µM (active) in test [5]; 35.7 µM (active) and 25.2 µM (active) in test [8]; 11.3 µM (active) and 25.2 µM (active) in test [9]; 79.9 µM (active) and 31.7 µM (active) in test [10]. Moreover, the Potency in [11] is 17.9 µM (active) and 17.8 µM (active); in test [12], 7.99 µM (active) and 5.64 µM (active); in test [13], 5.04 µM (active) and 4.48 µM (active); in [14], 17.9 µM (active) and 8.94 µM (active); in [15], 21.9 µM (active). In addition, the Potency result in test [2], in [4], in test [6] and in test [7] was “inactive” throughout.

With `Cc1ccc(N=CN(C)C=Nc2ccc(C)cc2C)c(C)c1`, the Potency entry in [1], in test [2], in [3], in [4], in test [5] and in [17] was “inactive” each time. The Potency result in [7], in test [8], in test [9], in test [10], in test [13] and in test [15] was “inactive” each time. The Potency in test [6] is 15.4 µM (active) and inactive; in test [11] it was 31.9 µM (active) and 35.6 µM (active) and 27.5 µM (active); in [12], 79.6 µM (active) and inactive; in [14], 31.9 µM (active) and 35.6 µM (active) and 30.9 µM (active). In test [16], the max activation was 0.462% (inactive). In [18], the call was inactive.
